Screens as filed in PubChem BioAssay.
Compounds with a hit are over-represented: about 1% of the library has one in this group of screens.
E-sel TNF inh – TNF alpha driven E-selectin expression inhibition | HUVEC TNFa-induced E-selectin immunofluorescence, high content | AID 1246 | 0.71% of 120,000 active | inhibition, % at 2 µM;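 active = inhibition above the batch mean plus 3 SD, and confirmed as a hit on visual image review, cut at about 43% in these data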
TNFa cytotox – toxic to HUVEC cells under TNF alpha stimulation; HUVEC TNFalpha-stimulated, Hoechst cell count, imaging; cell count reduction, % at 2 µM; 0.17% of 93,000 active;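 active = cell count reduction exceeding the screen mean by over 5 SD, scaled to untreated wells per plate, cut at about 78% in these data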;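 note: cells counted after 24 h of TNF alpha exposure following the 1 h pretreatment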
VCAM1 TNFa inh – reduces TNF alpha induced VCAM1 expression in HUVEC; inhibition, % at 2 µM; 0.48% of 95,000 active; HUVEC TNFa-induced VCAM-1 immunofluorescence, high-content imaging;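 active = inhibition above the batch mean plus 3 SD, with images confirmed as a hit by eye, cut at about 37% in these data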
F-actin modifier – alters cytoskeleton assembly in HUVEC cells; HUVEC TNFa F-actin phalloidin imaging, high content; inhibition, % at 2 µM; 0.18% of 91,000 active;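 active = inhibition above the batch mean plus 3 SD and confirmed as a hit by visual image inspection, cut at about 30% in these data, passing the limit was not always enough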
Numbers stand for hits; n = inactive; x = no result given.

SMILES	E-sel TNF inh	TNFa cytotox	VCAM1 TNFa inh	F-actin modifier
CCOC(=O)CCc1nc2ccccc2[nH]c1=O	63	n	n	n
Cc1ccccc1OCCc1c(C)[nH]c(=S)[nH]c1=O	n	x	x	x
COc1cc(/C=C2\SC(=S)N(CC(=O)Nc3ccc(O)cc3)C2=O)cc(OC)c1OC	74	x	x	x
Cc1nc(-c2cccnc2)sc1C(=O)Nc1cccc(C(F)(F)F)c1	n	n	n	52
Cn1c(=O)c(C(=O)CN2CC(=O)Nc3ccccc32)c(N)n(Cc2ccccc2)c1=O	n	x	x	x
O=C(CSc1nnc(-c2cccs2)n1-c1ccccc1)N1CCCC1	n	87.9	n	n
O=C(Cn1nc(-c2cccc([N+](=O)[O-])c2)c2ccccc2c1=O)Nc1cccnc1	n	n	n	n
CCOC(=O)CS(=O)(=O)c1nc(-c2ccc(F)cc2)cc(C(F)(F)F)n1	57.7	x	x	x
Cc1ccc(OCc2ccc(C(=O)N3CCOCC3)cc2)cc1C	n	n	n	n
COc1cc(S(=O)(=O)NC2CCCCC2C)ccc1Cl (stereo not given)	51	n	n	n
N#Cc1cccc(-n2c(-c3ccccc3)nnc2-c2ccccc2)c1C#N	100	n	n	n
Cc1cc2nc(-c3ccc(SCc4ccc(C#N)cc4)nc3)[nH]c2cc1C	90	n	n	n
N#Cc1cc2sc3nnc(-c4ccncc4)n3c2cc1C#N	58	x	x	x
O=C(Nc1ccc(F)cc1)N1CCOCC1	76.7	n	n	n
C=C(C)CSc1nc2nc(C)c(Br)cc2[nH]1	n	n	n	n
CCOC(=O)N1CCC(N(CCCOC)C(=O)Nc2ccc(CC)cc2)CC1	n	n	n	n
Cc1ccc([N+](=O)[O-])cc1N(CC(=O)Nc1ccc(S(=O)(=O)Nc2cccc(C(F)(F)F)c2)cc1)S(C)(=O)=O	n	x	x	x
Cc1cc(NC(=O)C(=O)NCCN2CCN(C(=O)c3cccs3)CC2)ccc1Br	n	n	n	34
COc1ccccc1NC(=O)c1c(N=Cc2ccccc2O)cnn1C	n	x	x	x
Cc1ccc(C)c(N(CC(=O)NCCSCc2ccco2)S(C)(=O)=O)c1	63	n	n	n
CCC(C)(C)NC(=O)CN(C(=O)c1snc(C(N)=O)c1N)c1ccc(OC)c(OC)c1	76	n	n	n
O=c1cc(CO)oc(C(Nc2ccccn2)c2ccccc2F)c1O (stereo not given)	68	n	n	n
O=C(c1cccc(F)c1)N1CCN(c2cc(N3CCCCC3)c(F)cc2[N+](=O)[O-])CC1	51	n	n	n
COc1ccc(NC(=O)c2cc3c(Cl)nc4ccccc4c3s2)c(OC)c1	63	x	x	x
O=C(O)Cn1nnnc1SCC(=O)Nc1ccc(F)cc1F	n	x	x	x
SMILES	E-sel TNF inh	TNFa cytotox	VCAM1 TNFa inh	F-actin modifier
CCOc1ccc(C2C(C#N)=C(C)NC3=C2C(=O)c2ccccc23)cc1 (stereo not given)	n	n	n	n
COc1ccc(-c2cc3ccc(OCc4nn[nH]n4)cc3oc2=O)cc1OC	n	n	51	n
CCC(=O)Nc1ccc(NC(=O)c2ccccc2Cl)nc1	n	n	n	n
CCNc1nc(CC)nc2c1oc1ccccc12	n	x	x	x
O=S(=O)(NCCc1cn2ccccc2n1)c1ccc(F)c(C(F)(F)F)c1	x	n	n	n
CCn1c(COc2c(C)cccc2C)nnc1SCC(=O)N1CCN(c2ccccc2)CC1	n	n	n	n
Cc1cccc(OCc2nnc(N)s2)c1C	71	n	n	n
COc1cc(S(=O)(=O)NC2CCCC2)ccc1Cl	n	n	n	n
O=c1c2ccccc2nnn1CSc1ncnc2ccccc12	n	n	46	n
CCC(=O)Nc1sc2c(c1C#N)CC(C)(C)NC2(C)C	x	n	n	n
COc1ccc(N2C(=O)CC(Sc3nnc(-c4ccccc4)o3)C2=O)cc1 (stereo not given)	n	x	x	x
CCOC(=O)C1=C(c2ccccc2)O/C(=C(/C#N)C(F)(F)F)S1	n	n	56	n
